Laboratory results published in PubChem BioAssay AID1159580 (chemical genetic matrix, 2015).
Out of some 5,500 compounds screened, about 2,000 (36%) were called active. Inconclusive results (about 18%) are left out. This is one part of the list. A number with no mark means an inactive call. Rule as the data show it: active = normalized growth mostly below about 0.91 (no sharp cut-off); inconclusive = no clear call, values can overlap the other calls; inactive = mostly above about 0.92.

Assay: chemical genetic growth profiling, strain panel (AID 1159580);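 also: tested at 20 µM; growth read once vehicle control cultures reached saturation at 30 °C; 1 = growth at the plate median or of vehicle wells; lower values mean less growth of the strain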
Conditions: S. cerevisiae deletion strains, growth OD

Q: Which results are given for COc1ccc(CC2CCC(=NOC(=O)c3c(Cl)cccc3Cl)CC2)cc1 (stereo not given)?
A: normalized growth (locus YAR019C, strain CDC15, hits give low values): 1.03; normalized growth (locus YBL105C, strain PKC1, hits give low values): 1.06 [resistant] (active); normalized growth (locus YBR135W, strain CKS1, hits give low values): 1.04; normalized growth (locus YBR136W, strain MEC1, hits give low values): 1.05; normalized growth (locus YBR160W, strain CDC28, hits give low values): 1.05; normalized growth (locus YDL017W, strain CDC7, hits give low values): 1.04; normalized growth (locus YDL028C, strain MPS1, hits give low values): 1.04; normalized growth (locus YDL101C, strain DUN1, hits give low values): 0.994; normalized growth (locus YDL108W, strain KIN28, hits give low values): 1.04; normalized growth (locus YDL132W, strain cdc53, hits give low values): 1.01; normalized growth (locus YDL214C, strain PRR2, hits give low values): 0.948; normalized growth (locus YDR052C, strain DBF4, hits give low values): 0.99; normalized growth (locus YDR054C, strain cdc34, hits give low values): 1.02; normalized growth (locus YDR226W, strain ADK1, hits give low values): 1.02; normalized growth (locus YDR477W, strain SNF1, hits give low values): 0.956; normalized growth (locus YER123W, strain YCK3, hits give low values): 0.938; normalized growth (locus YER133W, strain GLC7, hits give low values): 0.949; normalized growth (locus YFL009W, strain cdc4, hits give low values): 1.02; normalized growth (locus YFL029C, strain CAK1, hits give low values): 1.03; normalized growth (locus YFR003C, strain YPI1, hits give low values): 1.04; normalized growth (locus YFR019W, strain FAB1, hits give low values): 0.971; normalized growth (locus YFR028C, strain CDC14, hits give low values): 1; normalized growth (locus YGR040W, strain KSS1, hits give low values): 0.957; normalized growth (locus YGR052W, strain FMP48, hits give low values): 0.98; normalized growth (locus YGR092W, strain DBF2, hits give low values): 1.01; normalized growth (locus YHR030C, strain SLT2, hits give low values): 0.829 (active); normalized growth (locus YHR079C, strain IRE1, hits give low values): 1; normalized growth (locus YHR082C, strain KSP1, hits give low values): 1.03; normalized growth (locus YHR205W, strain SCH9, hits give low values): 1; normalized growth (locus YIL147C, strain SLN1, hits give low values): 1.04; normalized growth (locus YJL095W, strain BCK1, hits give low values): 0.984; normalized growth (locus YJL157C, strain FAR1, hits give low values): 0.962; normalized growth (locus YJR016C, strain ILV3, hits give low values): 1.01; normalized growth (locus YJR066W, strain TOR1 (second series), hits give low values): 0.928; normalized growth (locus YJR066W, strain TOR1, hits give low values): 1.06; normalized growth (locus YKL048C, strain ELM1, hits give low values): 0.976; normalized growth (locus YKL067W, strain YNK1, hits give low values): 0.959; normalized growth (locus YKL101W, strain HSL1, hits give low values): 0.966; normalized growth (locus YKL193C, strain SDS22, hits give low values): 1.02; normalized growth (locus YKL203C, strain TOR2, hits give low values): 1.01; normalized growth (locus YLR113W, strain HOG1, hits give low values): 0.854 (active); normalized growth (locus YLR133W, strain CKI1, hits give low values): 0.98; normalized growth (locus YLR403W, strain SFP1, hits give low values): 1.01; normalized growth (locus YML070W, strain DAK1, hits give low values): 0.953; normalized growth (locus YMR001C, strain CDC5, hits give low values): 1.03; normalized growth (locus YMR205C, strain PFK2 (second series), hits give low values): 0.962; normalized growth (locus YMR277W, strain FCP1, hits give low values): 1.02; normalized growth (locus YNL006W, strain LST8, hits give low values): 1.05; normalized growth (locus YNL020C, strain ARK1, hits give low values): 0.977; normalized growth (locus YNL161W, strain CBK1, hits give low values): 1.05; normalized growth (locus YNL183C, strain NPR1, hits give low values): 1.05; normalized growth (locus YNL207W, strain RIO2, hits give low values): 1.01; normalized growth (locus YNL222W, strain SSU72, hits give low values): 1.06; normalized growth (locus YNL307C, strain MCK1 (second series), hits give low values): 0.963; normalized growth (locus YOL078W, strain AVO1, hits give low values): 1.03; normalized growth (locus YOL136C, strain PFK27, hits give low values): 0.961; normalized growth (locus YOR061W, strain CKA2, hits give low values): 0.971; normalized growth (locus YOR119C, strain RIO1, hits give low values): 1.03; normalized growth (locus YOR231W, strain MKK1, hits give low values): 1.02; normalized growth (locus YOR329C, strain SCD5, hits give low values): 1.05; normalized growth (locus YPL031C, strain PHO85, hits give low values): 0.952; normalized growth (locus YPL153C, strain RAD53, hits give low values): 0.948; normalized growth (locus YPL204W, strain HRR25, hits give low values): 0.929; normalized growth (locus YPL209C, strain IPL1, hits give low values): 1.04; normalized growth (locus YPL256C, strain CLN2, hits give low values): 0.941; normalized growth (locus YPR025C, strain CCL1, hits give low values): 1.06 [resistant] (active); normalized growth (locus YPR106W, strain ISR1, hits give low values): 1.04; normalized growth (locus YPR111W, strain DBF20, hits give low values): 1.04; normalized growth (strain NNK1, hits give low values): 1.03; normalized growth (strain TSCII, hits give low values): 1.02
